Bioassay records (PubChem)
ERb coact inh: ER-beta (human) coactivator binding inhibition | Q92731 | hit rate 1.3% among 86,000 | inhibition, % at 25.6 µM | TR-FRET ER-beta LBD / SRC1-Cy5 peptide binding; receptor agonist-loaded with 1 µM estradiol;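 active means compounds whose percent inhibition of the receptor-coactivator binding signal exceeds about 50% in the single-dose screen, limit read from the data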
Target sequence (Q92731 whole entry, looked up, the tested form may be a part): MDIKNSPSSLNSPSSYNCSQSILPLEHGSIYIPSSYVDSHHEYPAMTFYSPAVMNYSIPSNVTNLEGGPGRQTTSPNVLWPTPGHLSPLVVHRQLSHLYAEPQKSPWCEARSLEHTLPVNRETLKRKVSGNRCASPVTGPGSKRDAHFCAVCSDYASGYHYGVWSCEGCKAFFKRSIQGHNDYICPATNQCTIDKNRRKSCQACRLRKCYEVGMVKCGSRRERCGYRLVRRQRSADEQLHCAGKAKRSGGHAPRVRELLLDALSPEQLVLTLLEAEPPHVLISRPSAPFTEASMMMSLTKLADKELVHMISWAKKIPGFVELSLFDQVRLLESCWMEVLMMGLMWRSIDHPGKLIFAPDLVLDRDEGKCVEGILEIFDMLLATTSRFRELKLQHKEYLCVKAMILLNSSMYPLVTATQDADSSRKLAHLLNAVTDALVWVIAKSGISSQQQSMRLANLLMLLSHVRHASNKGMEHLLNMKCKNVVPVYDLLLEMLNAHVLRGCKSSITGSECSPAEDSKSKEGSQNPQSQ
MRP-1 activ: MRP-1 activation | AID 799 | viability increase, % at 10 µM | hit rate 0.61% among 140,000 | H69AR cells + doxorubicin, viability rescue, CellTiter-Glo;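 active means viability gain under doxorubicin at or above a set limit, the compound median plus 3 SD, cut at about 4.7% in these data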;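 further: MRP-1 overexpressing cells given doxorubicin 25 µM after compound pretreatment; 18-22 h compound pretreatment then 72 h with doxorubicin before readout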
ERa coact inh: ER-alpha (human) coactivator binding inhibition | TR-FRET ER-alpha LBD / SRC-1 peptide, estradiol-bound | AID 629 | inhibition, % at 25.6 µM | P03372 | hit rate 1.7% among 86,000; in the data active means inhibition above about 50%
Smad3 FoxH1 inh: inhibitors of human Smad3 transcription factor binding. P84022. TR-FRET Smad3/Dy647-FoxH1 peptide binding, europium anti-His. inhibition, % at 25 µM. hit rate 0.29% among 88,000. AID 630;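 active means compounds that reduce the energy-transfer binding signal between the protein and its labelled peptide by more than half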
ERa SRC1 pot: enhances coactivator binding to human estrogen receptor alpha | P03372 | TR-FRET ERalpha-LBD/SRC-Cy5 coactivator binding, 2 h; 100 = basal binding, no effect | coactivator binding (% of control), % at 25.6 µM | hit rate 1.3% among 86,000 | AID 639; in the data active means activity above about 200%;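 further: binding measured in presence of low estradiol as agonist stimulus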
MRP resist rev: MRP-mediated drug resistance reversal | hit rate 0.04% among 85,000 | H69AR cells + 2 uM doxorubicin, CellTiter-Glo, 72 h | differential viability (reversal), % at 10 µM;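 active means viability drop by adding the cancer drug above about 55%, with treated viability meeting a 40% cutoff, limit read from the data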;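 further: larger differential means the compound sensitizes cells more to doxorubicin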
Numbers stand for hits; - = inactive; . = no result shown; [ ] = remark or other dose. Compounds with a hit are over-represented: about 2.9% of the library has one in this group of screens.

SMILES	ERb coact inh	MRP-1 activ	ERa coact inh	Smad3 FoxH1 inh	ERa SRC1 pot	MRP resist rev
C=C(C)CN(CC#N)CC(=C)C	.	.	.	-	.	.
CCC(=O)c1coc2ccc(O)cc12	78[fluorescence artefact?]	.	67[fluorescence artefact?]	-	-	-
Cc1nn(-c2ccc(S(=O)(=O)O)cc2)c(O)c1N=Nc1ccc(-c2ccc(N=Nc3ccc4c(S(=O)(=O)O)cc(S(=O)(=O)O)c(N)c4c3O)c(O)c2)cc1O.[Cu].[Cu]	.	.	.	101	.	.
O=C(NCSc1ccncn1)c1ccccc1	.	-	.	.	.	.
COc1nc(-c2ccc(Cl)cc2)ccc1-c1noc(-c2ccco2)n1	-	-	-	-	376	-
O=C(Oc1ccc(N2C(=O)CCC2=O)cc1)c1ccco1	-	-	60	-	-	-
COc1ccc(-c2nsc(SCC(=O)Nc3cc(C)on3)n2)cc1	-	-	-	-	241[fluorescence artefact?]	-
Cc1cc(C)n(-c2ccc(C(=O)Nc3cccc(S(=O)(=O)N(C)C)c3)cc2)n1	.	5.8	.	.	.	.
CN1C(=O)C2(N=c3ccccc3=N2)c2ccccc21	91[fluorescence artefact?]	-	-	-	-	-
COc1ccc(-n2c(SCC(=O)NC3CCCCC3)nc3ccsc3c2=O)cc1	-	-	-	-	214[fluorescence artefact?]	-
O=C(CSc1nnc(Nc2ccccc2)s1)NCc1ccco1	-	-	-	-	-	-
Cc1ccc(S(=O)(=O)Cn2nnnc2CN(Cc2ccco2)CC2CCCO2)cc1 (centres undefined)	-	-	-	-	-	-
CC(=O)N[C@@H]1CONC1=O	.	.	.	-	.	.
Cc1n[nH]c(C)c1CCc1nc2c3ccccc3nc(SCC(=O)Nc3ccccc3F)n2n1	59[fluorescence artefact?]	-	73[fluorescence artefact?]	-	-	-
CCc1nnc(NC(=O)CSc2nc3cccnc3n2C2CCCCC2)s1	-	4.8	-	-	-	-
N#Cc1c(-c2ccccc2)nc(SCC(=O)Nc2ccccc2)[nH]c1=O	.	9.6	.	.	.	.
CC(=O)Oc1cccc(/C=c2\sc3nc(-c4ccco4)nn3c2=O)c1	-	-	-	-	-	-
O=C(c1ccc(Cl)cc1)C1CCN(C(=O)C2CC2)CC1	-	-	-	-	-	-
Cc1ccc(NC(=O)N(Cc2ccc3c(c2)OCO3)Cc2cc3cc4c(cc3[nH]c2=O)OCCO4)cc1	-	-	-	-	-	55
O=c1/c(=C/c2cn(-c3ccccc3)nc2-c2ccc(F)cc2)sc2nc3ccccc3n12	.	-	.	.	.	.
Cc1ccc2nc(/C(C#N)=C\c3ccc(N4CCCCC4)c([N+](=O)[O-])c3)[nH]c2c1	-	-	82	-	-	-
CC(C)(C)c1ccc(CN2CCN([C@H](c3ccccc3)c3ccc(Cl)cc3)CC2)cc1	.	.	.	-	.	.
Oc1ccc(-c2nc(-c3ccc(O)c(O)c3)cs2)cc1	82	9.1	68[fluorescence artefact?]	-	-	-
O=C1CC(c2ccc(F)cc2)Cc2nc(NCC3CCCO3)ncc21 (centres undefined)	-	-	60	-	-	-
CCOC(=O)c1c(CSC(=N)N)n(-c2ccc(C)cc2)c2cc(Br)c(OC(C)=O)cc12	.	9.5	.	.	.	.
SMILES	ERb coact inh	MRP-1 activ	ERa coact inh	Smad3 FoxH1 inh	ERa SRC1 pot	MRP resist rev
Cc1ccc(C)n1-c1sccc1C(=O)O	60	-	71[fluorescence artefact?]	-	-	-
CC(C)Nc1cc(N2CCCC2)ccc1[N+](=O)[O-]	.	-	.	.	.	.
O=C(Oc1cc(=O)n2ccccc2n1)c1ccccc1	.	-	.	.	.	.
Cc1nc(NC(=O)CSc2nc3cccnc3n2C2CCCCC2)sc1C	-	-	-	-	-	-
CCC(Sc1nccn1C)C(=O)Nc1cccc2ccccc12 (centres undefined)	-	-	-	-	-	-
Cc1ccccc1NC(=O)CSC(N)=O	-	-	-	-	-	-
COc1ccc(NC(=S)N2CCN(C(=O)C3CCCO3)CC2)c(OC)c1 (centres undefined)	.	-	.	.	.	.
CCCC(=O)Nc1nnc(SCC(=O)NCc2ccco2)s1	.	-	.	.	.	.
O=C(COc1cccnc1[N+](=O)[O-])Nc1ccc2c(c1)OC(F)(F)O2	.	5.5	.	.	.	.
N#Cc1c(-c2ccco2)cc(-c2ccccn2)nc1N	63[fluorescence artefact?]	-	78[fluorescence artefact?]	-	-	-
N#Cc1nc(-c2ccc(OCc3ccc(Cl)cc3)cc2)oc1N1CCOCC1	-	-	-	-	278[fluorescence artefact?]	-
COC(=O)c1c(NC(=O)COC(=O)c2ccc(O)cc2)sc2c1CCCCC2	.	-	.	.	.	.
Cc1cc(NC(=O)CSc2nc(-c3ccccc3)c(C#N)c(=O)[nH]2)no1	-	9.1	-	-	-	-
Cc1[nH]c2c(Br)cccc2c1[C@H]1[C@@H](CC#N)C1(C)C	-	-	-	-	-	-
C[C@]12CC[C@H](O)C[C@@H]1CC[C@H]1[C@H]2CC[C@]2(C)[C@@H]1CC[C@H]2c1cc(C(F)(F)F)n[nH]1	.	.	.	-	.	.
COc1ccc([C@@H](Nc2ncccn2)c2cc3c(cc2O)OCO3)cc1	.	.	.	-	.	.
O=c1[nH]c(C2CCCN(S(=O)(=O)c3ccccc3)C2)nc2c1nnn2Cc1ccccc1F (centres undefined)	-	-	-	-	-	-
Cc1cccc(Nc2nnc(SCC(=O)Nc3cccnc3Cl)s2)c1	.	8.1	.	.	.	.
C1CN=C(NC23CC4CC(CC(C4)C2)C3)C1	.	-	.	.	.	.
O=C(O)c1ccc(C(=O)O)c(C(=O)Nc2ccc3c(c2)Cc2ccccc2-3)c1	.	.	.	-	.	.
CCC(Sc1nc(-c2ccccc2)c(C#N)c(=O)[nH]1)C(=O)Nc1nnc(C)s1 (centres undefined)	.	6.4	.	.	.	.
CCn1cc(C(=O)Nc2ccc(NC(=O)c3ccco3)cc2)c(=O)c2ccc(C)nc21	.	-	.	.	.	.
CC1(C)[C@@H]2CC[C@@](C)(C2)[C@@H]1OC(=O)c1ccccc1C(=O)O	.	.	.	-	.	.
COc1nc2c(C)cccc2cc1-c1noc(-c2ccco2)n1	-	-	55[fluorescence artefact?]	-	-	-
CC1=CCC2C(=O)N(c3ccc(C)c(Br)c3)C(=O)C2C1 (centres undefined)	.	-	.	.	.	.
SMILES	ERb coact inh	MRP-1 activ	ERa coact inh	Smad3 FoxH1 inh	ERa SRC1 pot	MRP resist rev
O=C1/C(=C\c2cccs2)N=C(c2cccs2)N1Nc1ccccc1	-	6.9	-	-	-	-
O=C(Nc1ccc(Cl)c(Cl)c1)Nc1cc(C(=O)NC2CC2)ccc1Cl	.	-	.	.	.	.
CN1CCc2c(sc3ncn4nc(-c5ccccc5O)nc4c23)C1	77[fluorescence artefact?]	-	94[fluorescence artefact?]	-	-	-
Cc1c(C(=O)N2CCN(c3ccccn3)CC2)sc2ncnc(N3CCN(c4ccccc4)CC3)c12	-	.	-	-	207[fluorescence artefact?]	-
Oc1ccc(C=Nc2ccc(N3CCOCC3)cc2)c(O)c1	69	-	58	-	-	-
N#Cc1c(-c2ccco2)nc(SCC(=O)Nc2ccc(S(N)(=O)=O)cc2)[nH]c1=O	.	-	.	.	.	.
CC1CCCCN1CC(=O)Nc1sc2c(c1C#N)CCC2 (centres undefined)	53	-	-	-	-	-
COc1ccc(CC(=O)Nc2ccc(-c3nc4cc(C)ccc4o3)c(O)c2)cc1OC	53[fluorescence artefact?]	-	90[fluorescence artefact?]	-	-	-
COc1cccc(-c2ccc(-c3noc(-c4cccs4)n3)c(OC)n2)c1	-	-	-	-	310[fluorescence artefact?]	-
Cc1ccccc1Nc1nnc(SCC(=O)NC(=O)NCc2ccco2)s1	56[fluorescence artefact?]	-	75	-	-	-
CCOC(=O)c1cnn(-c2ncnc3sc4c(c23)CCC4)c1N	-	-	-	-	-	-
CCc1nc2sc3ccccc3c(=O)c2c(=O)n1Cc1ccco1	68	-	76[fluorescence artefact?]	-	-	-
